Laboratory results as given in PubChem BioAssay AID588849 (Broad Institute, 2011).
Results with a measured potency or affinity are listed apart. Calls of active or inactive are those of the source. The rule behind the calls is not given here.

target: CAAX prenyl protease 2 (Homo sapiens) (UniProt Q9Y256); test: human Rce1 protease inhibitors, dose response, biochemical, yeast membranes, quenched-peptide fluorescence, cherry-pick (AID 588849); conditions: yeast membrane fractions expressing human Rce1, quenched-peptide fluorescence, 4 h; series mostly up to 10 µM
Sequence (Q9Y256 whole entry, looked up): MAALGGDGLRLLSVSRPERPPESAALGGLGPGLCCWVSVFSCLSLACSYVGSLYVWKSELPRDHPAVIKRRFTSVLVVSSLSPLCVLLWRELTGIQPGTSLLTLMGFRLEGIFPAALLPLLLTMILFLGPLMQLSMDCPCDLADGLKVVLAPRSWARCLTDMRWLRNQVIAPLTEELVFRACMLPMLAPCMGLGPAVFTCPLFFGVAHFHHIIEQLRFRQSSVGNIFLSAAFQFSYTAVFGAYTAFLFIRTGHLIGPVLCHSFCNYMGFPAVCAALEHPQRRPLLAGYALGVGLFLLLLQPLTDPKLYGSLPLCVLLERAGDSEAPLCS

outcome, inactive:
Cc1ccc(-c2c(C(=O)N/N=C/c3cccc(Cl)c3)nnn2-c2nonc2N)cc1
COC(C[C@@H]1O[C@@H]1C(=O)[C@@H](C)OCc1ccccc1)OC
C/C(=N\NC(=O)c1ccc(Br)cc1)c1cccc(NC(=O)c2cccnc2)c1
Oc1c(N=NC(=S)Nc2ccccc2F)c2ccccc2n1Cc1ccccc1Cl
COc1cc(-c2nc3ccccn3c2/N=C/c2ccccc2)ccc1O
COc1ccc(-c2ccc3oc(-c4ccc(OC)cc4)c(-c4ccc(OC)cc4)c3c2)cc1
C/C(CC(=O)NCc1ccco1)=N\NC(=O)c1ccc([N+](=O)[O-])cc1Cl
CC1(C)CC2CC(C)(CN2S(=O)(=O)c2ccc(N)cc2)C1 (centres undefined)
COc1ccc(Cl)cc1C(=O)Nc1ccc2c(c1)OCO2
COCCCNC(=O)c1cc2cc3cc(OC)ccc3nc2o1
S=c1[nH]nc(-c2ccccc2)o1
O=C1CCN(Cc2ccccc2)CCN1[C@H](CSc1ccccc1)Cc1ccccc1
CCOc1ccccc1CNC(=O)c1cc2occc2n1C
O=c1c(-c2nnc(SCc3ccc(Cl)c(Cl)c3)o2)cccn1Cc1ccccc1
CC(C)c1ccc(NC(=O)COc2nncc3ccccc23)cc1
Cc1ccc(-c2cc(C)nc3nc(N)nn23)cc1
O=C1OCCN1C(=O)[C@H]1[C@H](c2ccc(F)cc2)C(c2ccc(F)cc2)=NN1c1ccc(Br)cc1
COc1ccc(C2CC(c3ccc4ccccc4c3)=NN2C(=O)CNC2CCCCC2)cc1 (centres undefined)
CCOC(=O)c1sc2nc(C3CC3)cc(-c3ccc(F)cc3)c2c1N
O=C(C[n+]1cc2ccccc2c2ccccc21)c1ccccc1
CC1(c2ccc(OCC#N)cc2)C=C(c2ccc(OCC#N)cc2)n2nc(C(F)(F)F)nc2N1 (centres undefined)
CCN(CC)CCN(C(=O)c1cc2ccccc2cc1OC)c1nc2ccc(F)cc2s1
CCSCCOC(=O)C1=C(C)NC(=O)NC1c1ccccc1 (centres undefined)
CC(=O)NC(Cc1c[nH]c2ccccc12)C(=O)O (centres undefined)
Cc1cc(C)c2nc(N(CCCN(C)C)C(=O)c3ccc4c(c3)CCCC4)sc2c1
CCN1CCN(c2ccc(NC(=O)c3cccc(OCc4ccccc4)c3)cc2)CC1
Cc1cc(NS(=O)(=O)c2ccccc2)c([N+](=O)[O-])cc1C
CC(C)c1c(C(=O)N/N=C/c2c[nH]c3ccccc23)nnn1-c1nonc1N
O=C(Nc1ccccc1)n1ccc(-c2ccc(-n3ccnc3)cc2)n1
Cn1c(CN2CCOCC2)c(C#N)c2ccccc21
CCN(CC)CCNC(=O)CSc1c2c(nc3cc(Cl)ccc13)CCCC2
CCc1cc(=O)oc2c3c(cc(OCC(=O)NCCCC(=O)O)c12)OC(C)(C)CC3
COc1ccc(CCN(C)C(=O)c2ccc(S(=O)(=O)Nc3ccccc3C)cc2)cc1OC
O=C(Nc1cccc(-c2cn3ccccc3n2)c1)C1CC1
Nc1nnnn1/N=C/c1ccccc1OCc1ccc(Cl)cc1Cl
Nc1nonc1-n1nnc(C(=O)N/N=C/c2ccoc2)c1CSc1ccccc1
COc1ccc(N2CCN(C(=O)c3cc(-c4cccs4)nc4ccccc34)CC2)cc1
Cc1cc(C)n(-c2nc3ccccc3c(=O)n2OCC(=O)N(C)C)n1
CCCn1c(O)c(N=NC(=O)CNC(=O)Cc2ccc(OC)cc2)c2ccccc21
